± gives the standard deviation of the averaged measurements. Whole data set: some 33,000 sequences, median “E-score (rank enrichment, -0.5 to 0.5)” near -0.0068, cut for the highest 2% near 0.24. The full list was thinned out, with the highest values kept by preference.
These sequences were tested on muMax20 (Max(13-93) K31hArg/K57hArg, M65Nle) (assay: PBM 8-mer E-score (E-score (rank enrichment, -0.5 to 0.5)); higher = stronger preferential binding).
Method: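 Protein binding microarray (universal PBM chip covering all 10-mers in fixed probe flanks) with chemically synthesized human Max(13-93) bHLH-LZ analogs (not full-length Max) bearing noncanonical residues (hArg, Tha, Aib, Nle at 65) and aromatic Cys staples. Read-out per 8-mer (and its reverse complement): E-score (rank-based enrichment, -0.5 to 0.5) and Z-score of median probe intensity.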

Sequence	PBM 8-mer E-score
ACATGCGT	0.243 ± 0.13
CTGTACAA	0.045 ± 0.052
CAAGATAC	0.153 ± 0.0086
AGTTCACG	-0.107 ± 0.064
ATCGTAAA	0.211 ± 0.026
GACGGATA	-0.139 ± 0.049
GATAAATA	0.149 ± 0.036
CGTGTATA	0.2 ± 0.044
ATAAAAAT	0.221 ± 0.025
ACATCACA	0.221 ± 0.009
TTAATAAA	0.238 ± 0.028
CTATATAG	0.134 ± 0.082
GCACAACA	0.238 ± 0.016
AAAAACTA	0.095 ± 0.061
ATATACAT	0.247 ± 0.032
AGCTTTAT	-0.0838 ± 0.085
ACTACACG	0.149 ± 0.0089
ATCAGCGC	-0.0642 ± 0.0034
ACGCGCGT	0.19 ± 0.13
CAGTTAGG	0.0928 ± 0.049
AACAACGA	0.147 ± 0.012
ACGTGAGA	0.168 ± 0.054
ATGCCCAG	-0.219 ± 0.063
GGGGCACA	0.0581 ± 0.01
ACCACGCA	-0.00629 ± 0.023
ACATGCAG	0.032 ± 0.14

Sequence	PBM 8-mer E-score
GCCCTACA	-0.127 ± 0.021
ATAGTTAA	0.261 ± 0.0096
CGGGAGTC	-0.0836 ± 0.032
GGTTAGTA	0.0601 ± 0.091
TGCGAACA	0.109 ± 0.11
CTAGTAAA	0.0505 ± 0.014
ACATAGGC	0.126 ± 0.0047
ACGCTACA	0.255 ± 0.047
AACAAGTC	0.141 ± 0.024
GCCCCTGA	-0.179 ± 0.034
GGAACGAC	-0.0812 ± 0.036
CATAAATA	0.318 ± 0.035
GCGTGCTA	0.138 ± 0.033
ATGTATCG	0.213 ± 0.065
ACTTCCTC	0.052 ± 0.096
CCATGGTC	-0.1574 ± 0.0011
AATACATA	0.255 ± 0.074
AAAGCATT	0.1 ± 0.0071
ACATACGC	0.078 ± 0.081
CTAACATC	0.042 ± 0.045
TGCTCGAA	0.069 ± 0.0081
ACACGTCT	0.0471 ± 0.065
CTCTTCGA	0.0225 ± 0.082
TACATCAA	0.11 ± 0.093
CAACAATA	0.324 ± 0.022
CCGTCGTC	-0.109 ± 0.011

Sequence	PBM 8-mer E-score
ATCAATTC	0.172 ± 0.013
ACTGCATG	-0.0337 ± 0.13
GACGCCAC	-0.137 ± 0.094
TCCCCGCA	-0.0761 ± 0.035
GACGGGGA	-0.043 ± 0.026
TACATATA	0.238 ± 0.022
AATGGTAA	0.27 ± 0.071
AGCGATTG	-0.152 ± 0.033
ACATGTCT	0.183 ± 0.035
CATGGTCA	0.304 ± 0.047
GAATACAC	0.123 ± 0.014
CATGTTTA	0.249 ± 0.0042
CTAATACC	0.0669 ± 0.08
ATAGCGTG	0.161 ± 0.019
GGAGGGCA	0.044 ± 0.11
CCTTCGCG	-0.228 ± 0.019
AAACGGGC	0.0187 ± 0.03
AAATTGTA	0.282 ± 0.017
CATAAATG	-0.0552 ± 0.089
GATGTGCA	0.03 ± 0.16
AACGAATC	0.023 ± 0.089
AATATTAT	0.25 ± 0.026
ATTATATA	0.242 ± 0.03
ATTAATTA	0.258 ± 0.064
CAATCTTC	-0.0387 ± 0.0054
ATTATACA	0.174 ± 0.083

Sequence	PBM 8-mer E-score
ACAGCAGG	-0.0464 ± 0.034
GCCGGTCA	-0.116 ± 0.078
AAATGTGG	0.139 ± 0.016
AGGCGCAA	-0.0721 ± 0.067
ACATCCGC	-0.188 ± 0.099
ATTAGGAC	0.0695 ± 0.13
ATGACGCG	0.0788 ± 0.13
CGCCTATA	-0.0178 ± 0.0095
TATTACAA	0.236 ± 0.041
GATAACAA	0.0646 ± 0.12
CTATAACA	0.157 ± 0.085
ATAAAGCA	0.243 ± 0.037
CATGTTGA	0.193 ± 0.044
CCTTTTTA	0.0863 ± 0.063
ATGGATCG	-0.294 ± 0.055
AAGATAAG	0.15 ± 0.031
ATCTAACA	0.0591 ± 0.057
ATTAATTG	0.136 ± 0.075
AAGTCATT	0.131 ± 0.027
ATTCTATG	0.109 ± 0.0098
CGGCTACC	-0.274 ± 0.058
AAGGATAC	-0.00358 ± 0.02
ATTTCAAC	0.146 ± 0.078
ACATATCA	0.262 ± 0.041
AGCATGTC	0.0591 ± 0.078
AACATGTT	0.22 ± 0.04

Sequence	PBM 8-mer E-score
ATCGTCGA	-0.133 ± 0.025
ACACGTCG	-0.148 ± 0.048
ATAAAGAG	0.181 ± 0.089
CAGAGCTA	-0.25 ± 0.013
AAAAGTAC	0.184 ± 0.042
GATACGCC	-0.108 ± 0.043
ATTAAAAG	0.119 ± 0.073
ATGTAAAA	0.221 ± 0.049
CTATAAAA	0.0172 ± 0.079
ACGGTGAT	0.0166 ± 0.12
AGCAAATG	0.0747 ± 0.051
GACGCAGA	-0.0585 ± 0.079
CACGCGGC	0.281 ± 0.064
TCCCTAGA	-0.0505 ± 0.13
AATTACAA	0.209 ± 0.066
GCAGATCA	-0.15 ± 0.0073
AAGATAGT	0.0344 ± 0.11
GACCCAAC	-0.034 ± 0.061
AATGGTAC	0.0908 ± 0.11
CAACTAAG	0.0637 ± 0.092
CGCGCTAA	-0.0154 ± 0.16
AGTTTATC	0.138 ± 0.08
CAAAAAAC	0.21 ± 0.017
GGTTATAA	0.145 ± 0.068
GCCAAGAA	0.106 ± 0.011
AACGCGGC	-0.118 ± 0.16

Sequence	PBM 8-mer E-score
GAAAAAAA	0.255 ± 0.013
AGTACTAG	0.029 ± 0.019
TATTATAA	0.28 ± 0.079
CCCCAGTA	0.0363 ± 0.019
AACGTAAG	-0.0553 ± 0.13
AACAAGTT	0.0361 ± 0.093
ACGTATTA	0.25 ± 0.076
AAGGATAA	0.149 ± 0.041
CGTGTGTA	0.28 ± 0.017
CTATGTGC	0.175 ± 0.034
AGCTGTAC	-0.0262 ± 0.13
AACGTGCC	-0.0196 ± 0.033
ACAAACGT	0.0903 ± 0.12
CATGGTAG	0.0279 ± 0.022
CAAGCTCG	-0.109 ± 0.086
GTACCATA	0.0347 ± 0.038
ATAATATA	0.263 ± 0.042
AATGGTAG	0.0638 ± 0.072
ATGTCACA	0.131 ± 0.002
GCACGTCC	-0.0223 ± 0.063
GTACAAAA	0.2859 ± 0.0025
CGGTTCAC	-0.245 ± 0.053
ACATATAA	0.336 ± 0.069
AGGTGCAT	0.0164 ± 0.091
AAGCGGCG	-0.253 ± 0.0057
TACGTGCA	0.155 ± 0.0056

Sequence	PBM 8-mer E-score
TATATACA	0.178 ± 0.03
ATAACTAG	0.0985 ± 0.14
TAATACCA	0.24 ± 0.014
ATAGTAGA	0.253 ± 0.031
CGCTGATA	-0.0375 ± 0.12
GTTAAGTA	0.063 ± 0.021
GGCGCAAA	-0.148 ± 0.17
AGCTCCTG	-0.171 ± 0.17
AAGTTCTC	-0.179 ± 0.0056
ACCACGCC	-0.112 ± 0.055
AGATGTAT	0.177 ± 0.041
AATAAACA	0.171 ± 0.075
GAAGGGCA	0.156 ± 0.0064
GATACAAA	0.0222 ± 0.023
AACCTGAA	0.0509 ± 0.081
AGCGTGAC	0.117 ± 0.086
TCAATCCA	0.105 ± 0.008
ATATCTTA	0.0954 ± 0.0085
CCATGTAG	0.0489 ± 0.046
AGGTCTGA	-0.112 ± 0.11
CAAAACTA	0.132 ± 0.15

— the supplement of paper PMC12636033
